Data as given in PubChem BioAssay (Tox21).
Results filed as inconclusive are left out. A call without a number means that no potency is given here. Activity calls are given as the source filed them. Calls follow the shape of the full dose curve.

Molecular target: Beta-2 adrenergic receptor (Homo sapiens) (UniProt P07550)
Assay: Adrenergic beta2 receptor (ADRB2) small molecule agonists, cell-based qHTS assay (AID 1963593)
How it was run: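 CHO cells stably over-expressing ADRB2 were plated overnight at 37C, then dosed with compounds plus a stimulation mix containing 100uM IBMX and 25uM Ro-20-1724 for 0.5hr at room temperature. cAMP was measured by HTRF competition, 1hr.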
Potency is read from the fitted curve at half-maximal effect.

Beta-2 adrenergic receptor (Homo sapiens), sequence (P07550 whole entry, looked up): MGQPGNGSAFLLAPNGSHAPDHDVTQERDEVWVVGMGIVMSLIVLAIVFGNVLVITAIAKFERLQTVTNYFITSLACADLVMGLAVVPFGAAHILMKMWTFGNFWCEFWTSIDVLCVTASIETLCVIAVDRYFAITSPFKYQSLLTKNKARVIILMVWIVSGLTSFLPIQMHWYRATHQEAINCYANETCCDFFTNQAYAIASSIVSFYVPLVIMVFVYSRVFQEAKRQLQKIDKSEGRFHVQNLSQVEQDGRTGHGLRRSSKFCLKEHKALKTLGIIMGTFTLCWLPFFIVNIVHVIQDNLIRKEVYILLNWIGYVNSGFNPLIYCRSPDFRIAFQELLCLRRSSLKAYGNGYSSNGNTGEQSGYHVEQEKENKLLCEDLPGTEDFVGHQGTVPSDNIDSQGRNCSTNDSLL

SMILES | Potency
O=[N+]([O-])CCO | inactive
Cn1c(-c2ccccc2)cc(-c2ccccc2)[n+]1C | inactive
C[C@]12CCC(=O)C=C1CC[C@@H]1[C@@H]2CC[C@@]2(C)[C@H]1CC[C@]2(C)O | inactive
O=C(O)C(Cl)(Cl)Cl | inactive
O=C(O)CCCc1ccc(N(CCCl)CCCl)cc1 | inactive
Cc1ccc(N=CN(C)C=Nc2ccc(C)cc2C)c(C)c1 | inactive
C#CCOS(=O)OC1CCCCC1Oc1ccc(C(C)(C)C)cc1 (centres undefined) | inactive
CCCC[n+]1cccc(C)c1 | inactive
CC(C)C(=O)OCC(C)(C)C(OC(=O)C(C)C)C(C)C (centres undefined) | inactive
C[C@]12CC[C@H]3[C@@H](CCC4=CC(=O)CC[C@@H]43)[C@@H]1CC[C@@H]2O | inactive
CN(C)[C@@H]1C(=O)C(C(N)=O)=C(O)[C@@]2(O)C(=O)C3=C(O)c4c(O)cccc4[C@@](C)(O)[C@H]3C[C@@H]12 | inactive
C=CC(N)=O | inactive
Cc1ccccc1[N+](=O)[O-] | inactive
C=CCOC(Cn1ccnc1)c1ccc(Cl)cc1Cl (centres undefined) | inactive
CCCCCCCCCCCCCC[P+](CCCCCC)(CCCCCC)CCCCCC | inactive
O=S(=O)(c1ccc(O)cc1)c1ccc(O)cc1 | inactive
C=CCc1ccc2c(c1)OCO2 | inactive
NC(=O)CN1CCCC1=O | inactive
CCC(=O)O[C@H]1CC[C@H]2[C@@H]3CCC4=CC(=O)CC[C@]4(C)[C@H]3CC[C@]12C | inactive
C1CCC(NC2CCCCC2)CC1 | inactive
CCCCC(CC)CO[N+](=O)[O-] (centres undefined) | inactive
O=C(Cl)OCc1ccccc1 | inactive
CCOC(=O)C1OC1(C)c1ccccc1 (centres undefined) | inactive
N#Cc1cc(Br)c(O)c(Br)c1 | inactive
C=C(C)C(=O)OCC1CO1 (centres undefined) | inactive

SMILES | Potency
CCCCCCCCCBr | inactive
CCC(Br)(CC)C(=O)NC(N)=O | inactive
COC[C@H](C)N(C(=O)CCl)c1c(C)csc1C | inactive
c1ccc2c(c1)Oc1ccccc1O2 | inactive
NC1(c2ccccc2)CCCCC1 | inactive
N[C@@H](Cc1ccc(N(CCCl)CCCl)cc1)C(=O)O | inactive
CC(=O)[O][Hg][c]1ccccc1 | 4.73 µM (active)
CC(C)NC(=O)N1CC(=O)N(c2cc(Cl)cc(Cl)c2)C1=O | inactive
CC(C)CON=O | inactive
Cc1ccc(N)cc1 | inactive
C1CN2CCC1CC2 | inactive
c1ccc(OP(Oc2ccccc2)Oc2ccccc2)cc1 | inactive
CCCCCCCCCCn1cc[n+](C)c1 | inactive
CCN(CC)C(=O)C(C)Oc1cccc2ccccc12 (centres undefined) | inactive
CC1=C(C(=O)Nc2ccccc2)SCCO1 | inactive
CCCCCCCCCCCCCCCC[n+]1ccccc1 | inactive
CCCCNC(=O)n1c(NC(=O)OC)nc2ccccc21 | inactive
Nc1cc(Cl)cc(C(=O)O)c1Cl | inactive
COC(=O)c1ccc(CBr)cc1 | inactive
CC(C)(C)OOC(C)(C)C | inactive
O=C(Cl)c1ccccc1 | inactive
CCC(CC)Nc1c([N+](=O)[O-])cc(C)c(C)c1[N+](=O)[O-] | inactive
CN(C)c1ccccc1 | inactive
Cc1ccc2cc(C)ccc2c1 | inactive
Nn1cnnc1 | inactive

SMILES | Potency
Clc1ccc(Cl)cc1 | inactive
CCCCOP(=O)(CCCC)OCCCC | inactive
O=C(O)C1C(C(=O)O)C2(Cl)C(Cl)=C(Cl)C1(Cl)C2(Cl)Cl (centres undefined) | inactive
C[N+](C)(C)C | inactive
COC(=O)c1cncn1C(C)c1ccccc1 (centres undefined) | inactive
CCOC(=O)c1ccccc1C(=O)OCC | inactive
CCNc1nc(NCC)nc(SC)n1 | inactive
C=CCOC(N)=O | inactive
CCCOC(=O)c1cncn1C(C)c1ccccc1 (centres undefined) | inactive
COc1cc(OC)nc(NC(=O)NS(=O)(=O)c2ncccc2C(=O)N(C)C)n1 | inactive
COC[C@@H](NC(C)=O)C(=O)NCc1ccccc1 | inactive
COP(=O)(O)OC | inactive
O=c1oc2ccccc2c(O)c1C(CC(O)c1ccc(-c2ccc(Br)cc2)cc1)c1ccccc1 (centres undefined) | inactive
C=CC(=O)OCCO | inactive
CCOC(=O)C1(c2ccccc2)CCN(CCC(C#N)(c2ccccc2)c2ccccc2)CC1 | inactive
CCNc1nc(Cl)nc(NCC)n1 | inactive
COC(=O)c1ccccc1N | inactive
CCBr | inactive
NNC(N)=S | inactive
O=C([O-])c1ccccn1.O=C([O-])c1ccccn1.O=C([O-])c1ccccn1.[Cr+3] | inactive
Nc1ccccc1C(=O)OCC(O)CO (centres undefined) | inactive
ClCCBr | inactive
O=NN1CCCC1 | inactive
Nc1ccc(Cc2ccc(N)cc2)cc1 | inactive
